# Assay outcomes: PubChem BioAssay, several laboratories
# C-LANA FP – blocks KSHV LANA C-terminal domain binding to DNA | hit rate 0.078% among 340,000 | inhibition, % at 9 µM | MBP-C-LANA/FAM-LBS DNA binding, fluorescence polarization;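 active means highest replicate inhibition at or above 60% at 9 µM, even if other replicates fall short; inactive means all replicates below 60% inhibition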;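 further: 0% = neutral control wells and 100% = 4 µM acridine orange control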
# Cardiac RTF inh – cardiac RTF calcium desensitization | inhibition, % at 7.15 µM | P19429+P45379 | AID 493244 | IANBD-labeled cardiac RTF, Ca2+ fluorescence | hit rate 0.12% among 340,000;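 active means inhibition above the mean inhibition of all tested compounds plus 3 SD, cut at about 17% in these data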;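 further: assay run at fixed EC70 calcium of 1.6 mM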
# Keap1 Nrf2 FP – disrupts human Keap1 binding to Nrf2 peptide | inhibition, % at 9.4 µM | Keap1 Kelch-Nrf2 peptide fluorescence polarization, 1536-well | hit rate 0.15% among 340,000; in the data active means inhibition above about 12%;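 further: human Keap1 Kelch domain with fluorescein labeled Nrf2 9mer peptide probe; 0% = neutral control wells and 100% = peptide positive control; higher means more block of Keap1 binding to Nrf2 peptide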
# E coli Lon inh – E. coli protease La inhibition; P0A9M0; purified E. coli Lon protease, fluorescence polarization; inhibition, % at 7.94 µM; hit rate 0.42% among 360,000; in the data active means inhibition above about 13%, passing the limit was not always enough;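 further: 0% = enzyme with probe and DMSO and 100% = no enzyme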
# cardiac RTF act – increases calcium sensitivity of human cardiac regulated thin filaments; P19429+P45379; IANBD-labeled TnC RTF fluorescence at EC20 calcium; 0% EC20 calcium, 100% full calcium; activation, % at 7.2 µM; hit rate 0.24% among 340,000; AID 493008;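 active means activation above the mean over all tested compounds plus 3 SD, cut at about 30% in these data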;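 further: rise in fluorescence read as greater calcium sensitivity of cardiac thin filaments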
# E coli Lon conf – confirmation of E. coli Lon protease inhibitors | hit rate 31% among 1,400 | purified E. coli Lon, fluorescence polarization | shares compounds with E coli Lon inh | inhibition, % at 7.94 µM; in the data active means inhibition above about 16%;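 further: 0% = enzyme with probe and DMSO and 100% = no enzyme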
# * marks the source's active call; other numbers are inactive results; nt = no result given; + = active, no number. A selection: hits, their analogues and other compounds. The true share with any hit is near 0.74%.
SMILES,C-LANA FP,Cardiac RTF inh,Keap1 Nrf2 FP,E coli Lon inh,cardiac RTF act,E coli Lon conf
COC(=O)C1=C(C)NC2=C(C(=O)CCC2)C1c1ccc(-c2ccsc2C(=O)OC)o1 (configuration not stated),nt,-2.9,-0.5,18.5*,1.7,-27.2
CC(NCCC(Cc1ccccc1)c1ccco1)c1ccccc1 (configuration not stated),1.0,-10.0,-4.4,17.6*,1.3,11.6
Cc1nn(-c2ccccc2)c2[nH]c(=O)c(CNc3ccc4c(c3)OCCO4)cc12,-2.0,-5.0,-2.9,21.1*,5.2,43.5*
CN1C=CC2=C(C#N)C(N)C(C#N)(C#N)C(c3ccccc3)C2C1 (configuration not stated),41.1,-35.9,9.6,17.0*,39.9*,-30.5
Cc1ccc(N(CC(=O)N2CCCC2)S(C)(=O)=O)c(C)c1,-2.9,-8.8,-3.6,35.8*,-0.7,6.8
Cc1nc(N2CCc3ccccc3C2)[nH]c(=O)c1Cc1ccccc1,-1.1,-5.2,-7.6,9.3,-0.5,nt
CC1=C(c2ccccc2)C=NNCC1=O,0.4,-8.8,-5.1,-7.0,3.1,nt
O=C(Nc1cccc(C(=O)N2CCCCC2)c1)c1ccccc1,-3.1,0.0,-3.4,10.3,-9.3,nt
Cc1cccc(OCC(O)CN2C(C)(C)CC(O)CC2(C)C)c1 (configuration not stated),-0.1,6.5,-2.1,14.4*,4.5,-1.5
O=C1NC2=C(C(=O)CCC2)C(c2ccccc2[N+](=O)[O-])N1 (configuration not stated),7.8,1.2,0.2,24.5*,1.3,-7.2
COc1ccc(NS(=O)(=O)c2ccc(Cl)s2)cn1,14.8,-6.6,5.4,18.5*,12.4,35.4*
COc1ccc(S(=O)(=O)N2C3CCC2CC(NC(=O)NC2CCCCC2)C3)cc1 (configuration not stated),-0.1,-4.0,1.0,82.0*,-1.6,0.2
CCCOC(=O)c1cc(-c2ccc(/C=C3/C(=O)N(C)C(=O)C(C#N)=C3C)o2)ccc1Cl,1.8,3.4,-5.5,-50.7,0.6,nt
COC(=O)c1ccc(S(=O)(=O)N2C3CCC2CC(NC(=O)NC2CCCCC2)C3)cc1 (configuration not stated),-0.3,0.2,2.1,-7.0,-8.0,nt
CC1(C)CC(=O)C(C(=S)Nc2ccccc2)=C(NC2CC(C)(C)NC(C)(C)C2)C1,-0.8,0.0,-3.8,58.8*,4.2,-1.3
O=Cc1ccc(N2CCCC2)o1,-0.1,2.7,-4.3,-2.0,-1.5,nt
CC(C)(C)c1cc(C(=O)N/N=C/c2ccc(-c3ccccc3[N+](=O)[O-])o2)n[nH]1,1.9,-4.7,0.3,25.1*,-3.5,7.0
C=CCn1c(=NC(=O)C2COc3ccccc3O2)sc2cc(S(N)(=O)=O)ccc21 (configuration not stated),1.6,4.7,-1.9,23.2*,0.4,-8.8
CC1CCN(S(=O)(=O)c2ccc3c(c2)C(Cl)(Cl)C(=O)N3)CC1,nt,nt,nt,-13.0,nt,nt
Cc1ccccc1C(NC(=O)C1CCN(Cc2ccc(Oc3ccccc3)cc2)CC1)c1ccsc1 (configuration not stated),nt,nt,nt,-9.3,nt,nt
NC(=O)c1c(NC(=O)c2ccccc2F)sc2c1CCC2,nt,nt,nt,-26.6,nt,nt
O=C(Nc1ccc(Cl)cc1)Nc1ccc(S(=O)(=O)Nc2ncccn2)cc1,-1.0,-1.2,-7.0,64.7*,8.9,48.1*
COc1ccc(Nc2cccc3ccccc23)cc1,35.4,-18.0,7.6,83.7*,20.2,2.2
CCOC(=O)[C@]12CCC=C1N(Cc1ccc(Cl)cc1Cl)C(=O)[C@H](CC(=O)N1CCOCC1)C2,nt,nt,nt,2.1,nt,nt
OCc1ccccc1-c1cccc2nccn12,nt,nt,nt,69.6*,nt,4.9
O=C1C=C(c2cc3ccccc3s2)C[C@@H](c2ccc(F)cc2)C1,1.2,-14.5,-0.4,-18.3,5.3,nt
COc1ccc(/C=C2\OC(=S)N(C)C2=O)cc1,2.0,-3.6,1.1,1.6,-2.0,nt
O=C(CN1C(=O)NC2(CCCCC2)C1=O)Oc1ccc2c(C(F)(F)F)cc(=O)oc2c1,11.9,-0.8,-1.2,54.2*,2.7,32.8*
CC(C)C[C@@H](COCc1cccc(Cl)c1)N1CCN(C(=O)c2ccc(C(F)(F)F)cc2)CCC1=O,nt,nt,nt,-7.0,nt,nt
Cc1cccc(C(=O)Nc2cccc3cccnc23)c1,1.3,-1.6,0.6,-4.6,-3.9,nt
